# ST2 inh – inhibitors of human ST2 (IL1RL1) binding to IL-33 | 2.3% of 78,000 active | AlphaLISA ST2-Fc/biotin-IL-33 interaction, 1 h | inhibition, % for hits at 17 µM | Q01638; in the data active means inhibition above about 30%
# Target sequence (Q01638 whole entry, looked up): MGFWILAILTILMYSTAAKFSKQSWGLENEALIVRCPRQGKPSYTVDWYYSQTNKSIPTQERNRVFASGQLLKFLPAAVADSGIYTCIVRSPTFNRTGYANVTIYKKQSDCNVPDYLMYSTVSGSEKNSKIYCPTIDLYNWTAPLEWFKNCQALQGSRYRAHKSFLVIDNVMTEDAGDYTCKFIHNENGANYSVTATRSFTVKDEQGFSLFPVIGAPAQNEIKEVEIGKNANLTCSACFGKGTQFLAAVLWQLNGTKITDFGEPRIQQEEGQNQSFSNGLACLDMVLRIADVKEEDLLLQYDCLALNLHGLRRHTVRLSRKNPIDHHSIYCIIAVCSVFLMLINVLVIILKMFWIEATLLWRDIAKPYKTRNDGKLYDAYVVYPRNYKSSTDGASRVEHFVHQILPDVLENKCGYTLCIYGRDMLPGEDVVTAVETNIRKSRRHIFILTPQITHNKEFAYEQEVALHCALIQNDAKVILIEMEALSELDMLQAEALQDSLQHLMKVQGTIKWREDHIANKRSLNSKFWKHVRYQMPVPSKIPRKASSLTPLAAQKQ
# The depositor's hits bear a star; i = inactive; ! = repeats disagree. The entries come from a sample that favours hits as a whole.
SMILES,ST2 inh
CC(=O)Nc1ccc(NC(=O)Nc2ccccc2)cc1,i
O=C(COc1ccc(Cl)cc1Br)N1CCc2ccccc21,i
COc1cccc(C=Nc2ccc(N=Cc3cccc(OC)c3OC)cc2)c1OC,i
O=C(NCCn1cc(SCc2ccc([N+](=O)[O-])cc2)c2ccccc21)c1ccc(F)cc1,i
CC1(C)CC(=O)C2=C(C1)Nc1nc(SCc3ccccc3)nn1C2c1ccc(O)cc1 (stereo not drawn),i
O[C@@H]1CN(Cc2cccn2-c2ccccn2)CC[C@H]1c1ccc2c(c1)OCO2,i
O=C1C=C(Nc2ccc(Cl)cc2)C(=O)N1c1ccccc1,i
O=C1C(=Cc2ccc(-c3ccc(Cl)c([N+](=O)[O-])c3)o2)C(=O)c2ccccc21,i
CCOc1ccccc1/C=C1/SC(=O)NC1=O,i
CCC1=C(c2ccc(OC)cc2)S(=O)(=O)N(CC(=O)NC2CCCCCC2)C1=O,i
CCOC(=O)c1c(C)oc2ccc(OCc3cccc(Cl)c3)cc12,i
COc1ccc(Nc2cc(C)nc(N3CCN(S(=O)(=O)c4ccc(C)cc4C)CC3)n2)cc1,i
CC1CCCCC1NC(=O)C1CCCN(S(C)(=O)=O)C1 (stereo not drawn),i
CCOC(=O)C1(Cc2ccc(OC)cc2)CCN(C(=O)CSc2nncn2C)CC1,i
Oc1oc(-c2ccccc2)nc1C=Nc1ccc(Br)cn1,i
COc1ccccc1CN1C(=O)O[C@@H]2CN(C(=O)Cc3csc(C)n3)C[C@@H]21,i
Cc1ccc2nc(-c3ccccn3)c(Nc3ccc4c(c3)OCCO4)n2c1,31%*
COc1ccc(CN2CC[C@@H]3[C@H]2C(=O)NC[C@H](CCC(=O)Nc2ccccc2)N3C)cc1,i
COc1ccc(C(=O)N2CC[C@@H](CC(=O)O)[C@@H](CCN3CCN(c4cccc(C(F)(F)F)c4)CC3)C2)cc1,i
Cc1ccc(N2NC(=O)/C(=C/c3ccc(Cl)cc3Cl)C2=O)cc1Cl,i
O=C1OC(c2cc([N+](=O)[O-])ccc2Cl)=N/C1=C\c1cccc(I)c1,i
COc1cccc(CNc2ccc3c(c2)ncn3C)c1O,i
COc1ccc(S(=O)(=O)NC2CCCCC2C)cc1OC (stereo not drawn),34%*!
O=C(CCN1C(=O)c2cccc([N+](=O)[O-])c2C1=O)Nc1ccc(F)cc1,i
O=C(C1CCN(S(=O)(=O)N2CCCCC2)CC1)N1CCCC1,i
SMILES,ST2 inh
CCc1oc2cc(OCC(=O)OC)ccc2c(=O)c1-c1ccc2c(c1)OCCO2,i
Cc1ccccc1Cn1cnc2c(cnn2-c2ccccc2)c1=O,i
CCCOC(=O)CSC1=C(C#N)C(c2ccc(Cl)cc2Cl)CC(=O)N1 (stereo not drawn),i
COc1ccc2cc3cc(C(=O)NC4CC4)sc3nc2c1,i
COc1cccc2cc(-c3nc(-c4ccc(Br)cc4)cs3)c(=O)oc12,i
Cc1ccnc(Nc2nc(-c3ccc(O)c(O)c3)cs2)c1,44%*
O=C(Nc1ccc(Cl)cc1)C1c2ccccc2Oc2ccccc21,i
COc1ccc(/C=c2\sc3n(c2=O)CN(c2ccc4c(c2)OCO4)CN=3)cc1,31%*
Cc1cc(Cl)nc(Cl)c1S(=O)(=O)NC1CCCCC1,i
COc1cccc(NC(=O)CCC2CCN(C(=O)CSc3ccccc3)CC2)c1,i
CC(C)c1nc(CN(C)C(=O)CN(C)C2CCS(=O)(=O)C2)cs1 (stereo not drawn),i
NC(=O)c1ccccc1NC(=O)c1cccc(C(=O)Nc2ccccc2C(N)=O)c1,30%*
CC(=C/c1ccccc1)/C=C1/SC(=O)N(c2ccc(O)cc2)C1=O,45%*
CCC(=O)N1CCc2cc(Br)cc(S(=O)(=O)NCCN(CC)CC)c21,i
O=C(Cn1c(=O)oc2ccccc21)Nc1ccc(Cl)cc1Cl,46%*
CN(C(=O)c1ccc2[nH]c(=O)[nH]c2c1)C1Cc2ccccc2C1,i
Cc1ccc(N2CN=C3SCC(=O)N3C2)cc1C,37%*
CC(C)C(NC(=O)C1CCCCC1)C(=O)N1CCN(c2ccccn2)CC1 (stereo not drawn),i
O=C1C=C(c2cccs2)C[C@H](c2ccccc2)[C@H]1n1nnc([N+](=O)[O-])n1,41%*
COc1ccc(N2CCSC2C(=O)c2ccccc2)cc1 (stereo not drawn),32%*
Clc1ccccc1OC1CCN(Cc2nc(-c3ccccc3)no2)CC1,i
CCSCCOC(=O)C1=C(C)NC(=O)NC1c1ccccc1OC (stereo not drawn),i
Cc1cccc(-n2c3nc(=O)[nH]c(=O)c-3cc3c(Cl)cccc32)c1,i
CCC(SC1=Nc2ccccc2C2=NC(Cc3ccccc3)C(=O)N12)C(=O)N1CCOCC1 (stereo not drawn),i
Cc1ccc(NC(=O)c2cccc([N+](=O)[O-])c2)cc1C,i
SMILES,ST2 inh
COc1ccc(Cl)cc1C(=O)NCCNC(=O)c1cc(Cl)ccc1OC,i
CCOC(=O)CCSc1nc(C)c2cc(C)ccc2n1,i
N#C/C(=C/C=C/c1ccccc1)c1nc(-c2ccc(F)cc2)cs1,40%*
CCN1CCCC1CNC(=O)c1ccc2c(c1)N(Cc1ccc(C)cc1)CCS2 (stereo not drawn),i
COc1ccc(/C=C(/C#N)c2nc(-c3cccs3)cs2)cc1OC,49%*
C=CCNCCCOc1ccc(Cl)c(Cl)c1,i
Cc1nccn1-c1ccccc1CNC(=O)C1CCN(C(C)C)CC1,i
Nc1nc2c(s1)CN(Cc1cc3n(n1)CCCNC3)CC2,i
Cc1ccc(CNS(=O)(=O)c2ccc3c(c2)C(=O)NC3)cc1,i
CCOC(=O)C1CCCN(Cc2nc(C3(c4ccc(C)cc4)CCCC3)no2)C1 (stereo not drawn),i
CCOC(=O)C1(CC2CC2)CCN(C(=O)Cc2c(F)ccc(F)c2F)CC1,i
Nc1ccc(CCc2nc3ccc(N)cc3[nH]2)cc1,i
Cc1cc(C)c(S(=O)(=O)n2cnc3ccccc32)c(C)c1,i
N=C1SCCN1CC(=O)c1ccc(Br)cc1,48%*!
O=C(CCCn1cnc([N+](=O)[O-])n1)Nc1cc(C(F)(F)F)ccc1Cl,i
CCCc1c(C)c2ccc(OCC(=O)OC)cc2oc1=O,i
CCOc1ccc2c(=O)c(-c3nc4ccccc4s3)coc2c1,30%*
COc1ccc(OC)c2nc(N(C)C)c(CN(CCCN3CCCC3=O)C(=O)c3cncs3)cc12,i
COc1ccc(-c2csc(NC(=O)C3CC=CCC3C(=O)O)n2)cc1 (stereo not drawn),i
COc1ccc(S(=O)(=O)N2CCN(C(=O)c3cccc([N+](=O)[O-])c3)CC2)cc1,i
CC(=O)N(CN1C(=O)c2ccccc2C1=O)c1cc(C)ccc1C,i
Cc1ccccc1-c1c(C(F)(F)F)oc2c(C)c(O)ccc2c1=O,i
N#Cc1ccc(CSc2nnc3sc4ccccc4n23)cc1,i
COCCc1nc2ccc(C(=O)N3CCCC(C(=O)N4CCOCC4)C3)cc2o1 (stereo not drawn),i
CCC(C)NC(=O)c1cc(-c2ccc(Cl)cc2)on1 (stereo not drawn),i
COc1cccc(Nc2cc(C)nc3ccc(Cl)cc23)c1,i
Cn1cccc1C1C(C#N)=C(N)Oc2n[nH]c(-c3ccccc3)c21 (stereo not drawn),i
CN(C)/C=C/C=C/C=C1\CCC/C(=C\C=C\N(C)C)C1=O,63%*
COc1cccc(/C=C2/SC(=Nc3ccccc3Cl)NC2=O)c1OC,31%*

# Compound activity deposited in PubChem by Paczesny and Yang Labs, IUPUI and University of Michigan.
